Screening data from PubChem BioAssay.
HP1b chromo inh: HTS for Inhibitors of HP1-beta Chromodomain Interactions with Methylated Histone Tails; AlphaScreen HP1-beta / biotin-H3K9me3 peptide binding; Potency, µM (doses to about 114 µM), for the others: at the top dose activity change, negative = inhibition, usual class: inhibitors; 390,000 tested, 0.56% active; note: nearly all actives have a fitted effect of over 70% in size
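Compound inhibition of the preformed complex between 50 nM HP1-beta and 50 nM biotinylated H3K9me3 peptide was read by AlphaScreen. Buffer was PBS pH 7.4 with 0.01% Tween-20. Incubations ran 30 min at room temperature, with 10 ug/mL donor/acceptor beads.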
L3MBTL1 block: qHTS Assay for the Inhibitors of L3MBTL1; 230,000 tested, 0.66% active; AlphaScreen L3MBTL1–H3K9me1 peptide binding; Potency, µM (highest dose often 57.1 µM), for the others: top-dose activity, negative = inhibition, most hits filed as inhibitors; note: % is set by controls: 0 for no effect and ±100 for the full control effect; nearly all actives have a fitted effect of over 60% in size
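AlphaScreen proximity signal between nickel-chelate acceptor and streptavidin donor beads (final 10 ug/mL) reports binding of 50 nM L3MBTL1 to 75 nM biotin-H3 K9me1 peptide; complex incubated with compounds 30 min at room temperature; cefsulodin titration as control.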
JMJD2A Tudor inh: qHTS Assay for Inhibitors of JMJD2A-Tudor Domain; AlphaScreen JMJD2A-Tudor / H3K4me3 peptide binding; Potency, µM (highest dose often 114 µM), inactives show at the top dose activity change, negative = inhibition, actives largely listed as inhibitors; 390,000 tested, 4.4% active; note: % is set by controls: 0 for no effect and ±100 for the full control effect; nearly all actives have a fitted effect of over 50% in size
BAZ2B inh: qHTS Assay for Inhibitors of BAZ2B; Bromodomain adjacent to zinc finger domain protein 2B (Homo sapiens), Q9UIF8; AlphaScreen BAZ2B-H3K14Ac peptide displacement; Potency, µM (highest dose often 114 µM), for the others: top-dose activity change, negative = inhibition, usual class: inhibitors; 360,000 tested, 4.4% active; note: % is set by controls: 0 for no effect and ±100 for the full control effect; nearly all actives have a fitted effect of over 60% in size
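AlphaScreen displacement: compounds (up to 110uM) incubated 30 min at room temperature with a preformed 50 nM BAZ2B/50 nM biotinylated H3K14Ac peptide complex in PBS pH 7.4 with Tween-20. Donor and acceptor beads at 10 ug/mL final added, 20 min light-protected before reading.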
G9a inh: qHTS Assay for Inhibitors of Histone Lysine Methyltransferase G9a | AID 504332, 2011 | 350,000 tested, 8.8% active | Potency, µM (doses to about 102 µM), for inactives: at the top dose activity, negative = inhibition, actives largely listed as inhibitors | G9a H3K9 monomethylation, AlphaScreen, 2 h; note: % is set by controls: 0 for no effect and ±100 for the full control effect; nearly all actives have a fitted effect of over 75% in size
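AlphaScreen read-out: biotin-H3K9 peptide (500 nM) methylation by 20 nM enzyme with 20 uM SAM, 2 h at room temperature after 15 min compound preincubation; anti-monomethyl H3K9 antibody plus donor/acceptor beads, 10 min dark.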
* = called active by the depositor; u = inconclusive; x = no result shown; ! = a repeat was not active; [ ] = dose if it differs, or a comment. A selection: hits, their analogues and other compounds. The true share with any hit is near 11%. Calls come from the whole dose curve; as a rule, active = well fitted inhibition curve with a large enough effect; inconclusive = small, poorly fitted or top-dose-only effect; inactive = no such curve, though single readings can be large or run the other way. Potency is the fitted concentration of half-maximal effect.

SMILES | HP1b chromo inh | L3MBTL1 block | JMJD2A Tudor inh | BAZ2B inh | G9a inh
Cc1c(NS(=O)(=O)c2ccc3c(c2)Cc2ccccc2-3)c(=O)n(-c2ccccc2)n1C | 35.9% | -4.6% | -18.4% | -29.2% | -8.2%
Cc1ccccc1Nc1nc(Cl)c(C=O)s1 | 41.5% | 3.8% | 0.7% | 1.4% | 10.5%
COc1cc(NCCC(=O)c2cccs2)c(OC)cc1Cl | 56.2µM* | u | 39.8µM* | 39.8µM* | 7.94µM*
CCC1Sc2ccc(S(=O)(=O)CCC(=O)Nc3cccc(Br)c3)cc2NC1=O (stereo unspecified) | u | x | 25.1µM* | u | -6.0%[59 µM]
O=C(C[C@H]1C[C@H](C(=O)N2CCOCC2)[C@@]2(CCC3CCCC3)c3[nH]c4cc(-c5ccco5)ccc4c3CCN2C1=O)NCCCn1ccnc1 | u | -14.1% | 56.2µM* | x | x
Cc1ccc(CNC(=O)CCCc2nnc3n(C)c(=O)c4sccc4n23)cc1 | 9.3% | x | 0.4% | -15.5% | -5.6%[59 µM]
Cn1c(Sc2ccc(C(=O)O)cc2[N+](=O)[O-])nnc1-c1ccccc1 | -2.0% | 13.2% | 28.2µM* | -12.7% | 0.8%[59 µM]
CCOC(=O)C(=NC(C)CC)NNc1ccc(Br)cc1 (stereo unspecified) | -11.0% | -6.6% | u | u | 12.6µM*
COc1cc(C(=O)Nc2ccc3oc(-c4ccccc4)nc3c2)cc(OC)c1OC | 20.5% | x | -26.8% | -18.8% | u
Cn1ccnc1Sc1ccccc1[N+](=O)[O-] | 40.0% | x | -1.4% | 2.4% | u
CC1CCN(S(=O)(=O)c2ccc3c(ccc(=O)n3CC(=O)NCc3ccc(Cl)cc3)c2)CC1 | 23.3%[57 µM] | x | -12.9% | 2.0% | 0.6%[59 µM]
COc1ccc(N2CCN(C(=O)c3cc(N4C(=O)C5C6CCC(C6)C5C4=O)ccc3Cl)CC2)cc1 (stereo unspecified) | 6.5% | -6.0% | -31.0% | u | 39.8µM*
O=C(c1cc(-c2ccccc2)nc2ccccc12)N1CCN(c2ccccc2O)CC1 | 1.5% | x | u | -38.5% | x
Cc1csc(SCc2nnc(-c3ccccc3Br)o2)n1 | 35.6% | 4.8% | -8.0% | 4.9% | -37.3%
CC1CCCN(C(=O)/C(=C/c2ccco2)NC(=O)c2ccccc2)C1 (stereo unspecified) | -0.6% | x | -21.1% | -8.6% | 44.7µM*
COc1ccc(-n2cnc(=S)[nH]c2=S)cc1 | u | x | -34.5% | x | x
CC(=O)Nc1nonc1NC(C)=O | 35.6% | -2.0% | -1.4% | 9.6% | -11.5%[59 µM]
Cc1cccc(Nc2nc(N3CCCCC3)nc(N3CCCCC3)n2)c1 | 27.7% | 14.4% | 6.8% | 2.8% | -1.7%[59 µM]
CCN(CC)c1ccc(N=Nc2ncn[nH]2)cc1 | 10.4% | -10.1% | u | x | 1µM*
Cc1cccc(Nc2nc(N)c([N+](=O)[O-])c(N3CCCC(C)C3)n2)c1 (stereo unspecified) | -37.1% | 31.6µM* | 39.8µM* | 39.8µM* | 39.8µM*
N#Cc1c(NC(=S)NC(=O)C2CCCC2)sc2c1CCCCC2 | -19.4% | 6.8% | -27.7% | -1.1% | 35.5µM*
Cc1cccnc1NC(=S)NCc1ccco1 | 11.8% | -1.5% | -26.3% | u | 2.51µM*
CC(C)N1C(=O)/C(=C\c2nc3ccccc3c(=O)n2-c2ccccc2)c2ccccc21 | u | -28.6% | 35.5µM* | 10µM* | u
CC(NC(=O)CCn1c(=S)[nH]c2ccsc2c1=O)c1ccccc1 (stereo unspecified) | 19.8% | x | -25.1% | 3.0% | 28.2µM*
COc1cccc(CNC(=O)CCCCCNC(=O)N2CCn3c2nc2ccccc23)c1 | 41.4% | x | -6.2% | -29.0% | 13.5%
SMILES | HP1b chromo inh | L3MBTL1 block | JMJD2A Tudor inh | BAZ2B inh | G9a inh
CCCCc1cc(=O)oc2c(C)c(OCC(=O)NCC3CCC(C(=O)O)CC3)ccc12 (stereo unspecified) | 16.5% | 0.7% | -13.6% | -14.8%[57.1 µM] | 79.4µM*
CCCCn1c(SCC(=O)c2ccccc2)nc2sc3c(c2c1=O)CCCC3 | 32.5% | x | -11.4% | -2.4% | 1.1%[59 µM]
CN1C(=O)c2oc3ccc(Br)cc3c(=O)c2C1c1ccncc1 (stereo unspecified) | x | 6.3% | x | 4.0% | 15.8µM*
O=[N+]([O-])c1nn(-c2ccc3c(c2)OCCO3)n(O)c1=NC1CCCCCC1 | u | x | 22.4µM* | 14.1µM* | 12.6µM*
O=C(CC1Sc2ccccc2NC1=O)Nc1cccc(C(F)(F)F)c1 (stereo unspecified) | -8.5% | x | -2.6% | -1.9% | 7.8%[59 µM]
CNC(=O)CSc1nc2cc(S(=O)(=O)Nc3ccc(OC)cc3)ccc2o1 | 10.6% | x | -9.6% | x | x
CC(C)c1ccc(O)c(N)c1 | 24.6% | 1.6%[11.4 µM] | -21.6% | u | 1.41µM*
Nn1c(Cc2cccc3ccccc23)nnc1SCn1nnc2ccccc2c1=O | 32.4% | x | -13.7% | -5.2% | 4.47µM*
O=C(NCC1CCCO1)c1csc2c1CCCCC2 (stereo unspecified) | 21.7% | 1.4% | -7.7% | 3.3% | 0.4%[59 µM]
COc1ccc(N2C(=O)C(Cl)=C(Oc3cccc(OC)c3)C2=O)cc1 | u | -9.0% | u | 44.7µM* | 6.31µM*
O=C(c1ccc(Cn2cc(Cl)c([N+](=O)[O-])n2)cc1)N1CCN(Cc2ccccc2)CC1 | 16.5% | -8.4% | -26.5% | -23.9% | 50.1µM*
COc1ccc(-n2cc(-c3ccccc3)c3c(NCCCN4CCOCC4)ncnc32)cc1 | u | x | u | u | 50.1µM*
O=C1c2sc3nc4ccccc4n3c2C(=O)N1c1ccccc1Cl | u | x | -25.5% | u | 1.41µM*
Cc1ccc(C(=O)c2cc3c(cc2N)OCCO3)cc1 | -14.6% | u | 50.1µM* | 35.5µM* | 28.2µM*
CCc1c(C)sc(NC(=S)Nc2cccnc2)c1C(=O)OC | 9.7% | -12.1% | -6.7%[57.1 µM] | 13.4% | 44.7µM*
CC(C)(C)C1CCc2c(sc(NC(=O)c3cc4ccccc4c(=O)o3)c2C(N)=O)C1 (stereo unspecified) | 7.7% | x | -3.1% | 3.7%[57.1 µM] | 10µM*
COc1ccccc1CNC(=O)C(CC(C)C)NC(=O)C1CCC(C)CC1 (stereo unspecified) | 46.2% | x | -5.7% | u | 0.3%
Cc1ccccc1Nc1nc(N)c(C(=O)c2ccccc2Cl)s1 | -25.4% | x | 56.2µM* | 31.6µM* | -48.8%[59 µM]
Cc1ccc(C(=O)N/C(=C\c2ccccc2)C(=O)NCc2ccncc2)cc1 | 9.7% | -8.2% | -4.5% | 50.1µM* | -6.8%[0.0925 µM]
O=C(OCC#CCSc1nnc(-c2cccc3ccccc23)o1)c1ccc(C(F)(F)F)cc1 | x | x | 7.5% | x | x
CC1CC=CC2C1C(=O)N(Cc1ccccc1)C2c1ccc2ccccc2c1 (stereo unspecified) | 34.1% | x | 5.5% | x | x
